# “And” between values parts separate entries of the source, which are not always exact repeats. Equal entries are not always repeated. Records with an inconclusive call do not appear. A call without a number means that no potency is given here. A structure can be active in one record and inactive in another. The source made the active and inactive calls. Unless noted, calls come from the whole dose curve; as a rule, active = well fitted curve in the direction sought with a large enough effect; inconclusive = small, poorly fitted or top-dose-only effect, or another doubt; inactive = no such curve, though single readings can be large; an effect the other way counts as inactive or inconclusive.
# Legend:
# [1] = tested on: Zika virus NS2B-NS3 protease; assay: Primary screen GU AMC qHTS for Zika virus inhibitors (AID 1347154); note: nearly all actives have a fitted effect of over 70% in size; note: potency is the fitted concentration of half-maximal effect
# Method in brief: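 Fluorogenic AMC-substrate cleavage by noncovalent NS2B-NS3 protease complex (25 nM, pH 8.0 Tris buffer with Tween 20) followed for 15 minutes at room temperature (~20% conversion). Percent inhibition from ex340/em450 signal change, fitted by 4-parameter Hill equation.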
# [2] = Primary qHTS for small molecule stabilizers of the endoplasmic reticulum resident proteome: Secreted ER Calcium Modulated Protein (SERCaMP) assay (AID 1508630)
# Method in brief: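 The SH-SY5Y reporter protocol was run at 3 concentrations up to 38.3 uM (primary) or 11 concentrations (follow-up): 16 h compound, 100 nM thapsigargin for 4 h, then extracellular luciferase luminescence.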
# [3] = AP1 Signaling Pathway (AID 357; active = well fitted curve in either direction with a large enough effect, not every such curve was filed as active;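 note: ME-180 reporter cells stimulated with EGF at its EC50 level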); details: ME-180 AP-1-bla reporter, EGF-induced, beta-lactamase ratio, 5 h; at 17.2 µM (top of the series)
# Method in brief: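 Read-out was the 460nm/530nm emission ratio (excitation 405nm) after CCF4 loading for 2.5 hours at room temperature. Cells carried an AP-1-driven beta-lactamase reporter, were stimulated with EC50 EGF plus compound for 5 hours, and AC50 values came from titrations.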
# [4] = biological target: Cytochrome P450 1A2 (Homo sapiens) (UniProt P05177); assay: p450-cyp1a2 (AID 410; calls by dose curve; note: potency is the fitted concentration of half-maximal effect)
# Cytochrome P450 1A2 (Homo sapiens), sequence (P05177 whole entry, looked up): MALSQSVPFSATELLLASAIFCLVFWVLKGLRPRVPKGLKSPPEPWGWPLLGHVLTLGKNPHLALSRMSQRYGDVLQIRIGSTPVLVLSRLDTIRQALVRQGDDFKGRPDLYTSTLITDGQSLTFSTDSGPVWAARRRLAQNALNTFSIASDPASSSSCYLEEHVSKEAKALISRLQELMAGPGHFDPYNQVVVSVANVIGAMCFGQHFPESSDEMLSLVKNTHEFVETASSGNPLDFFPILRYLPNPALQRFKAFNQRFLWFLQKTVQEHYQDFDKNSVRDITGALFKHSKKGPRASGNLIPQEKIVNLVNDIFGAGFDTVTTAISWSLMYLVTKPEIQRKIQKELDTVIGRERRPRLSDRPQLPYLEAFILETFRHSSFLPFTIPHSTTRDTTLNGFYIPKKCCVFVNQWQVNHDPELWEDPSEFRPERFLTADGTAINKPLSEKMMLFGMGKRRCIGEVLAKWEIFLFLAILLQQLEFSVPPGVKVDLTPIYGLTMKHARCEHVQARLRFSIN
# Method in brief: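 20nM CYP1A2, 100uM Luciferin-ME (=Km), 100mM KPO4; cpd 10 min RT; +NADPH regen, 60 min RT; stop/detect 20 min; luminescence. Normalized to furafylline 57 uM = full inhibition.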
# [5] = Stat Signaling Pathway (AID 446; active = well fitted curve in either direction with a large enough effect, not every such curve was filed as active;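 note: ME-180 cervical cancer cells given 40 pM IL-6 alongside compound; SIE-controlled beta-lactamase reporter measured as 460/530 nm FRET emission ratio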); details: ME-180 (cervical carcinoma) SIE beta-lactamase reporter, IL-6 stimulated, 5 h; at 17.2 µM (top of the series)
# Method in brief: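 Emission at 460 and 530 nm (excitation 405 nm) reports SIE-controlled beta-lactamase in ME-180 cells. Cells received compound with 40 pM IL-6 for 5 hrs at 37 C; data scaled between 300 pM IL-6 and 125 nM JAK-inhibitor controls.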
# [6] = biological target: Glucocorticoid receptor (Homo sapiens) (UniProt P04150); assay: GR-GFP Redistribution (AID 450;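 active = compounds whose dose series gives a full or clear partial fitted curve of increased nuclear translocation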; note: potency is the fitted concentration of half-maximal effect); details: U2OS GR-GFP nuclear translocation, laser cytometry, 2 h
# Glucocorticoid receptor (Homo sapiens), sequence (P04150 whole entry, looked up, the tested form may be a part): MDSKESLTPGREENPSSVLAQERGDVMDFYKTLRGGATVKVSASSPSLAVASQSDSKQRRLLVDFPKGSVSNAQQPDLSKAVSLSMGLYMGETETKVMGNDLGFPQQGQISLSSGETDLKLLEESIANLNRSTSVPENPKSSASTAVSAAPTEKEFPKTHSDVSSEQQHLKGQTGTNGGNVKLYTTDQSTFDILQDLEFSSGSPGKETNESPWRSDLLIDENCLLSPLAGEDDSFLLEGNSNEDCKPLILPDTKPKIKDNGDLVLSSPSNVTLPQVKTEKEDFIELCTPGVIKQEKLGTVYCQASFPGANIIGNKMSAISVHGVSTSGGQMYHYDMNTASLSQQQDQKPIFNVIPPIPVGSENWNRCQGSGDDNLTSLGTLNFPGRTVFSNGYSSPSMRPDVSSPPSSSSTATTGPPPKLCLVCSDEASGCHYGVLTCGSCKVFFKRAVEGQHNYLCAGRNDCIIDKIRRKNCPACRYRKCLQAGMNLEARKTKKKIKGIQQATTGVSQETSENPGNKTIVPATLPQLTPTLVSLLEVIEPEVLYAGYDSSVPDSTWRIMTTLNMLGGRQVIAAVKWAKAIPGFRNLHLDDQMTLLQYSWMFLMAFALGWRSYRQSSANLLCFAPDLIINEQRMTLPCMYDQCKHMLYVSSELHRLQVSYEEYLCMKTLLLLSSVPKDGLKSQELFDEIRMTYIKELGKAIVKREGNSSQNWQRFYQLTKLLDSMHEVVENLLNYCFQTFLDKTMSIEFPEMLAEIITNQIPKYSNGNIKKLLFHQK
# [7] = biological target: Glucocorticoid receptor (Homo sapiens) (UniProt P04150); assay: GR-EFC Redistribution (AID 451; calls by dose curve; note: potency is the fitted concentration of half-maximal effect); details: CHO-K1 GR-EFC translocation, beta-gal luminescence, 2 h
# Method in brief: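 Translocation of GR-ED fusion to nuclear EA restores b-gal, read by luminescence after 1 h room-temperature detection. Engineered CHO-K1 biosensor cells, 1,000/well, exposed 2 h at 37 C to titrations up to 46 uM final.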
# [8] = biological target: Mitogen-activated protein kinase 10 (Mus musculus) (UniProt Q61831); assay: JNK3 AlphaScreen Assay (AID 530; active = well fitted curve in either direction with a large enough effect, not every such curve was filed as active;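 note: kinase came from lysate of stimulated human HepG2 cells; signal reports phosphorylation of biotinylated GST-cJun 1-79 at Ser73 with 10 µM ATP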)
# Method in brief: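 Kinase buffer: 20 mM Tris-HCl pH 7.6, 10 mM MgCl2, 1 mM DTT, 0.1 mM Na3VO4, 0.01% Tween-20; ATP 10 uM. Substrate biotin-GST-cJun(1-79), enzyme from activated HepG2 lysates. Detection by Ser73 phospho-antibody AlphaScreen.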
# [9] = biological target: 3',5'-cyclic-AMP phosphodiesterase 4B (Homo sapiens) (UniProt Q07343); assay: qHTS Assay for Inhibitors of PDE-IV (AID 607; active = well fitted activation curve with a large enough effect in the main read-out, with a control signal flat, not every such curve was filed as active; note: potency is the fitted concentration of half-maximal effect)
# 3',5'-cyclic-AMP phosphodiesterase 4B (Homo sapiens), sequence (Q07343 whole entry, looked up): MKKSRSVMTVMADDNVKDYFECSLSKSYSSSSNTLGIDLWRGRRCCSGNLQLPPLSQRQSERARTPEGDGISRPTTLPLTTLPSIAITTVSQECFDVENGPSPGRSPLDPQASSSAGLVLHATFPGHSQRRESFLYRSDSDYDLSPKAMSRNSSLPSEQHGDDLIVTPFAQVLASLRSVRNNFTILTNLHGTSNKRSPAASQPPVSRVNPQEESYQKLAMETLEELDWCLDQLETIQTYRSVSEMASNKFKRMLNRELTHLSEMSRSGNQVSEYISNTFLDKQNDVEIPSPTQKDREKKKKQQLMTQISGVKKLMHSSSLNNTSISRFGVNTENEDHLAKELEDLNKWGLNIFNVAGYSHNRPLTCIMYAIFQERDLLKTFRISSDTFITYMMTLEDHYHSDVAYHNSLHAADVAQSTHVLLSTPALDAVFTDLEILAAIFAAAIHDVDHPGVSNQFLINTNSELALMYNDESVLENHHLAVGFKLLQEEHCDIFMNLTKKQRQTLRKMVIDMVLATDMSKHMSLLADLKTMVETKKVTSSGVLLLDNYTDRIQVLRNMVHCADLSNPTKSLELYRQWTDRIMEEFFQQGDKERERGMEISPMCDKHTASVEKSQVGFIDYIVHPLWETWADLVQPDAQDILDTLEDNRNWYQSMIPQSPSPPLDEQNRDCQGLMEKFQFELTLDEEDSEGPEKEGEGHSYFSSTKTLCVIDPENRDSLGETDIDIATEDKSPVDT
# Method in brief: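 The readout is membrane depolarisation from a cAMP-sensing CNG channel, detected with a potential dye at ex 535/em 590. Cells were HEK293-derived (endogenous PDE-IV) at 1000 cells/well, titrated up to 22.9 uM final.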
# [10] = biological target: Cytochrome P450 3A4 (Homo sapiens) (UniProt P08684); assay: qHTS Assay for Activators of Cytochrome P450 3A4 (AID 885); note: nearly all actives have a fitted effect of over 65% in size
# Cytochrome P450 3A4 (Homo sapiens), sequence (P08684 whole entry, looked up): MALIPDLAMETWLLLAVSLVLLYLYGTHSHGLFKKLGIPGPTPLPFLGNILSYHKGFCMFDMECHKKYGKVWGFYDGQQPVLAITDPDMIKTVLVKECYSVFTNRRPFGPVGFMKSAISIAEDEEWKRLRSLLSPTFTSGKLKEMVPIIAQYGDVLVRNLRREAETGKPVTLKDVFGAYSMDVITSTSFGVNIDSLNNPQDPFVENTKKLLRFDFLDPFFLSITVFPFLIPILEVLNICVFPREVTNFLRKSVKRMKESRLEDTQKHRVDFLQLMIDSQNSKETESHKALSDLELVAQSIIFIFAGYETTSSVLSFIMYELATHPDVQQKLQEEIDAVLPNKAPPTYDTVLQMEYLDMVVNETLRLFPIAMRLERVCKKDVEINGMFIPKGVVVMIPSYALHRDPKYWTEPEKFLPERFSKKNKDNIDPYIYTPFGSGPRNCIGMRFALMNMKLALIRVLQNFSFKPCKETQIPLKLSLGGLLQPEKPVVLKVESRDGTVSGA
# Method in brief: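 Activators are scored by enhanced luminescence from CYP3A4 conversion of luciferin-PPXE (25uM, equal to KM) to luciferin, after 60 min at RT with an NADPH-regenerating system.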
# [11] = biological target: Cytochrome P450 2D6 (Homo sapiens) (UniProt P10635); assay: qHTS Assay for Inhibitors and Substrates of Cytochrome P450 2D6 (AID 891); note: potency is the fitted concentration of half-maximal effect; nearly all actives have a fitted effect of over 60% in size
# Cytochrome P450 2D6 (Homo sapiens), sequence (P10635 whole entry, looked up): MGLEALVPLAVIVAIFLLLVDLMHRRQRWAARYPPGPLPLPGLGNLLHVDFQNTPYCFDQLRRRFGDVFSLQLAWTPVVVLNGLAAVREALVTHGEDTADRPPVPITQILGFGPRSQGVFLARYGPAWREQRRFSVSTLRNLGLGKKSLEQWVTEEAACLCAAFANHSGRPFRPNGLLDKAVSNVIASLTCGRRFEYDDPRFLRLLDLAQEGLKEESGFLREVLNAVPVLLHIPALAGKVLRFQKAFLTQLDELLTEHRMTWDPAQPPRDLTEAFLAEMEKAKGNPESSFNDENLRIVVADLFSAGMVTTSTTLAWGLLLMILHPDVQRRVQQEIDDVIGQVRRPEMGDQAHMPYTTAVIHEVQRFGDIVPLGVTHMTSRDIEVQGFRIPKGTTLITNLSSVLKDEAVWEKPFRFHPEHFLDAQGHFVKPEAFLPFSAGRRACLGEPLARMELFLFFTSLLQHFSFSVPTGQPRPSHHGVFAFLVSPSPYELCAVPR
# Method in brief: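 Luminescent read-out of luciferin formed by 5 nM human CYP2D6 demethylating 30 uM Luciferin-ME EGE (Km level) over 60 min at room temperature after NADPH regeneration addition. Data normalized to full inhibition by 1.43 uM quinidine.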
# [12] = qHTS Assay for Lipid Storage Modulators (AID 1519; calls by dose curve); details: Drosophila S3 cells, BODIPY lipid droplet/cell ratio, laser cytometry, cells loaded with oleic acid
# Method in brief: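 Cells seeded at 5,000 per well were treated with compounds over a concentration series and loaded with oleic acid (400 uM, as added). Lipid droplet fluorescence (488 nm excitation, 500-530 nm channel) was read by laser-scanning cytometry and normalized to 20 uM Triacsin C.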
# [13] = biological target: Ubiquitin carboxyl-terminal hydrolase 1 (Homo sapiens) (UniProt O94782); assay: Inhibitors of USP1/UAF1: Pilot qHTS (AID 504865);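 note: rhodamine fluorescence freed from ubiquitin-rhodamine substrate followed over time; top concentration of the series differs between compounds; nearly all actives have a fitted effect of over 35% in size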
# Ubiquitin carboxyl-terminal hydrolase 1 (Homo sapiens), sequence (O94782 whole entry, looked up): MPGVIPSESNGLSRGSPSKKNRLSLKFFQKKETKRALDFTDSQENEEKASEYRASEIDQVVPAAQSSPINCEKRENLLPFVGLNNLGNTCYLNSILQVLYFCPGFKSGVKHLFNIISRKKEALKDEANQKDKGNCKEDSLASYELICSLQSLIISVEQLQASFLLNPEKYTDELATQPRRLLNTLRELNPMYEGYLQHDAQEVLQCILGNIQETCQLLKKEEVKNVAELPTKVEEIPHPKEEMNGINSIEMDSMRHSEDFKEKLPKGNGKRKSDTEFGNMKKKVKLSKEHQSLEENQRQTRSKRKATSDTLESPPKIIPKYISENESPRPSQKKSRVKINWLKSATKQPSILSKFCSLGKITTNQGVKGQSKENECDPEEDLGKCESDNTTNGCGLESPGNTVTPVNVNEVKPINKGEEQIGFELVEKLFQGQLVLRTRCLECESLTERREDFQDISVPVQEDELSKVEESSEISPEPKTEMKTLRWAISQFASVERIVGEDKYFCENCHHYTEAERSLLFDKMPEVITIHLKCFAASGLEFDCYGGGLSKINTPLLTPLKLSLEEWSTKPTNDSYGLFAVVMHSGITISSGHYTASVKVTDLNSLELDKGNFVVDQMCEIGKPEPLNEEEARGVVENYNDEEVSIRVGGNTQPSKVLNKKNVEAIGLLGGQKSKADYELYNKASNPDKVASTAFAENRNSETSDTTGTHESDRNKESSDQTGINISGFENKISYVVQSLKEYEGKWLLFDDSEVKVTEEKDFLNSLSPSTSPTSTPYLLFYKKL
# Method in brief: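 Enzyme-free wells gave the negative control, while test wells held 1nM USP1/UAF1 preincubated with compound for 15 min at room temperature. Ub-Rho at 150nM final started the reaction, and fluorescence at 480/540 nm was recorded kinetically.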
# [14] = biological target: DNA dC->dU-editing enzyme APOBEC-3G (Homo sapiens) (UniProt Q9HC16); assay: qHTS for inhibitors of Vif-A3G interactions: Validation (AID 588379)
# DNA dC->dU-editing enzyme APOBEC-3G (Homo sapiens), sequence (Q9HC16 whole entry, looked up): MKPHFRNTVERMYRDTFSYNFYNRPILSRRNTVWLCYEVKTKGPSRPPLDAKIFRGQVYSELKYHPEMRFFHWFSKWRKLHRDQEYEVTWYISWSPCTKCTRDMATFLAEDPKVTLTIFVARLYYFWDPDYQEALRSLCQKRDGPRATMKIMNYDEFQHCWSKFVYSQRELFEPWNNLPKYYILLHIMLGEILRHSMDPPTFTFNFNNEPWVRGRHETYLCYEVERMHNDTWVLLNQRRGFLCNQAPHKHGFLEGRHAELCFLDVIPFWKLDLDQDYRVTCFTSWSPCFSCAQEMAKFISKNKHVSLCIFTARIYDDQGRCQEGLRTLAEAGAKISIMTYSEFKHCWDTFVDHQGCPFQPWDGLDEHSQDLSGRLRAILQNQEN
# Method in brief: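 Yellow fluorescence (Ex 488, Em 500-530) of Vif-coexpressing HeLa A3G-eYFP cells, scanned by Acumen cytometer, reports blocked A3G degradation. Cells plated at 700/well overnight at 37 deg C before compound addition, then a further overnight compound incubation at 37 deg C.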
compound,measurement,setting,value
N[C@@H](Cc1cc(I)c(Oc2ccc(O)cc2)c(I)c1)C(=O)O,Potency,[1],inactive
same,Potency,[2],inactive
CCCCCCCCC#CCC#CCC#CCCCC(=O)O,"activity change, negative = inhibition",[1],19.3% [at 6.83 µM] (inactive)
same,"activity change, negative = inhibition",[2],-14.3% [at 3.88 µM] (inactive)
N#CC(C#N)=C(N)/C(C#N)=C/c1ccc2[nH]ccc2c1,Potency,[1],inactive
same,Potency,[2],inactive
C=C1CC2COC(=O)C2(Cc2ccc3ccccc3c2)C1 (stereo unspecified),Potency,[1],inactive
same,Potency,[2],inactive
CCCN1CCCC(c2cccc(S(C)(=O)=O)c2)C1 (stereo unspecified),Potency,[1],inactive
same,Potency,[2],inactive
CC(C)[C@H]1c2ccc(F)cc2CC[C@@]1(CCN(C)CCCc1nc2ccccc2[nH]1)OC(=O)C1CC1,Potency,[1],inactive
same,Potency,[2],inactive
O=[N+]([O-])c1cc2nc(O)c(O)nc2cc1[N+](=O)[O-],Potency,[1],inactive
same,Potency,[2],inactive
CC1=C(/C=C/C(=C/C=C/C(C)=C/C(=O)O)c2ccc(C)cc2)C(C)(C)CCC1,Potency,[1],inactive
same,Potency,[2],inactive
CCCCC[C@H](O)/C=C/[C@H]1C(=O)C=C[C@@H]1C/C=C\CCCC(=O)O,"activity change, negative = inhibition",[1],15.7% [at 6.83 µM] (inactive)
same,"activity change, negative = inhibition",[2],-10.1% [at 3.88 µM] (inactive)
COc1cccc2c1C(=O)c1c(O)c3c(c(O)c1C2=O)C[C@@](O)(C(=O)CO)C[C@@H]3O[C@@H]1C[C@H](N)[C@H](O)[C@H](C)O1,Potency,[1],inactive
same,Potency,[2],inactive
CC(C)C[C@H](NC(=O)[C@H](Cc1ccccc1)NC(=O)CNC(=O)CNC(=O)[C@@H](N)Cc1ccc(O)cc1)C(=O)N[C@@H](CCCN=C(N)N)C(=O)N[C@@H](CCCN=C(N)N)C(=O)N[C@@H](CCC(N)=O)C(=O)N[C@@H](Cc1ccccc1)C(=O)N[C@@H](CCCCN)C(=O)N[C@H](C(=O)N[C@H](C(=O)N[C@H](C(=O)O)[C@@H](C)O)C(C)C)C(C)C,"activity change, negative = inhibition",[1],3.02% [at 6.83 µM] (inactive)
same,"activity change, negative = inhibition",[2],-2% [at 3.88 µM] (inactive)
O=Nc1ccc(O)c2ncccc12,Potency,[1],inactive
same,Potency,[2],inactive
N#Cc1ccccc1OCC(O)CNCCNC(=O)Nc1ccccc1 (stereo unspecified),Potency,[1],inactive
same,Potency,[2],inactive
NCCCC[C@@H](N)C(=O)O,Potency,[1],inactive
same,Potency,[2],inactive
N[C@H](CS)C(=O)O,Potency,[1],inactive
same,Potency,[2],inactive
NC(N)=NCCC[C@H](NC(=O)[C@@H](N)Cc1ccc(O)cc1)C(=O)O,"activity change, negative = inhibition",[1],2.03% [at 6.83 µM] (inactive)
same,"activity change, negative = inhibition",[2],-11.6% [at 3.88 µM] (inactive)
CCC(=O)NC1Cc2ccccc2C(c2ccccc2)C1 (stereo unspecified),Potency,[1],inactive
same,Potency,[2],inactive
CCCCCCCCCCC1=C(C)C(=O)C(OC)=C(OC)C1=O,Potency,[1],inactive
same,Potency,[2],inactive
Nc1ccnc2c1ncn2[C@@H]1O[C@H](CO)[C@@H](O)[C@H]1O,Potency,[1],inactive
same,Potency,[2],inactive
NC(=O)N/N=C/c1ccc(Oc2ccc(F)cc2)cc1,Potency,[1],inactive
same,Potency,[2],inactive
N[C@@]1(C(=O)O)CN[C@@H](C(=O)O)C1,Potency,[1],inactive
same,Potency,[2],inactive
CO[C@H]1C[C@@H]2CC[C@@H](C)[C@@](O)(O2)C(=O)C(=O)N2CCCC[C@H]2C(=O)OC([C@H](C)C[C@@H]2CC[C@@H](O)[C@H](OC)C2)CC(=O)[C@H](C)/C=C(\C)[C@@H](O)[C@@H](OC)C(=O)[C@H](C)C[C@H](C)/C=C/C=C/C=C/1C (stereo partly specified),Potency,[1],inactive
same,Potency,[2],inactive
N[C@H](C(=O)O)[C@H]1C[C@H]1C(=O)O,Potency,[1],inactive
same,Potency,[2],inactive
COc1c(C=O)c(O)cc2c1C(=O)c1ccccc1C2=O,Potency,[1],inactive
same,Potency,[2],inactive
NC(C(=O)O)c1cccc(O)c1 (stereo unspecified),Potency,[1],inactive
same,Potency,[2],inactive
O=c1oc(-c2ccc(C(F)(F)F)cc2)nn1Cc1cc(Cl)ccc1O,Potency,[1],inactive
same,Potency,[2],inactive
CC(=O)N[C@@H](CSC/C=C(\C)CCC=C(C)C)C(=O)O,Potency,[1],inactive
same,Potency,[2],inactive
Clc1ccc2ncnc(NCc3ccc4c(c3)OCO4)c2c1,Potency,[1],inactive
same,Potency,[2],inactive
CCCCC/C=C\C\C=C/C=C/C=C/[C@@H](SC[C@H](NC(=O)CC[C@H](N)C(=O)O)C(=O)NCC(=O)O)[C@@H](O)CCCC(=O)O,"activity change, negative = inhibition",[1],8.51% [at 0.59 µM] (inactive)
same,"activity change, negative = inhibition",[2],-14.5% [at 0.478 µM] (inactive)
CCc1c2c(nc3ccc(OC(=O)N4CCC(N5CCCCC5)CC4)cc13)-c1cc3c(c(=O)n1C2)COC(=O)C3(O)CC (stereo unspecified),Potency,[1],29.9 µM (active)
same,Potency,[2],inactive
CC(O)[C@@H](N)C(=O)O (stereo partly specified),Potency,[1],inactive
same,Potency,[2],inactive
NC(CC(=O)Nc1ccc(Oc2cc(F)c(F)cc2Br)cc1)C(=O)O (stereo unspecified),Potency,[1],inactive
same,Potency,[2],inactive
CCN(CC)CCOC(=O)C1(c2ccc([N+](=O)[O-])cc2)CCCC1,"activity change, negative = inhibition",[3],3.14% (inactive)
same,Potency,[4],3.98 µM (active) and 3.16 µM (active)
same,"activity, negative = inhibition",[5],6.83% (inactive)
same,Potency,[6],> 20.6 µM (inactive) and > 46 µM (inactive)
same,Potency,[7],> 20.6 µM (inactive) and > 46 µM (inactive)
same,Potency,[8],inactive
same,Potency,[9],inactive and 4.77 µM (active)
same,Potency,[10],inactive
same,Potency,[11],3.98 µM (active) and 5.01 µM (active)
same,"activity change, negative = inhibition",[12]; at 25.7 µM (top of the series),-0.418% (inactive)
same,"activity change, negative = inhibition",[12]; at 57.5 µM (top of the series),-3.02% (inactive)
same,max response,[12]; measured here: cell count channel max response,-8.14% and -12.9%
same,max response,[12]; measured here: lipid channel max response,-19.2% and -15.6%
same,Potency,[13],inactive
same,Potency,[14],inactive
same,Potency,[1],inactive
same,Potency,[2],inactive

# — PubChem BioAssay (NCATS)
